Experimental data as given in PubChem BioAssay (Tox21).
Inconclusive results are not listed. The source made the active and inactive calls. Unless noted, the call rests on the fitted dose curve; in most records, active means well fitted curve in the direction sought with a large enough effect in the repeat runs; inconclusive means weak or mixed curves; inactive means no such curve, though single readings can be large; an effect the other way counts as inactive or inconclusive.

What was measured:
[1] = qHTS assay to identify small molecule agonists of the sonic hedgehog signaling (Shh) pathway (AID 1259368; calls by dose curve;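 further: NIH/3T3-derived 3T3Gli1-Luc cells carrying a stable Gli1-driven firefly luciferase reporter; series mostly up to about 92 µM; nearly all actives have a fitted effect of over 15% in size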)
In short: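 Luminescence was read after 30 min at room temperature with luciferase reagent. Before that, 3T3Gli1-Luc cells (NIH/3T3 clone, stable Gli1-Luc reporter; 2,000/well) were exposed to compounds for 24 hr at 37C, 5% CO2, compounds being added 4 hr post-plating.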

[2] = qHTS assay to identify small molecule antagonists of the sonic hedgehog signaling (Shh) pathway (AID 1259369; calls by dose curve; further: nearly all actives have a fitted effect of over 45% in size; further: potency means the concentration at half of the fitted maximal effect)
In short: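 Antagonist mode: compound added to 3T3 Gli1-Luc cells followed by conditioned-medium stimulation, 24 h at 37 C, 5% CO2. Inhibition taken as loss of Gli1-driven luciferase luminescence.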

[3] = molecular target: Estrogen receptor beta (Homo sapiens) (UniProt Q92731); assay: qHTS assay to identify small molecule antagonists of the estrogen receptor beta (ER-beta) signaling pathway (AID 1259378; active means well fitted inhibition curve with a large enough effect in the signal ratio in the repeat runs, not every such curve was filed as active; the % refers to the signal ratio; further: potency means the concentration at half of the fitted maximal effect)
Estrogen receptor beta (Homo sapiens), sequence (Q92731 whole entry, looked up): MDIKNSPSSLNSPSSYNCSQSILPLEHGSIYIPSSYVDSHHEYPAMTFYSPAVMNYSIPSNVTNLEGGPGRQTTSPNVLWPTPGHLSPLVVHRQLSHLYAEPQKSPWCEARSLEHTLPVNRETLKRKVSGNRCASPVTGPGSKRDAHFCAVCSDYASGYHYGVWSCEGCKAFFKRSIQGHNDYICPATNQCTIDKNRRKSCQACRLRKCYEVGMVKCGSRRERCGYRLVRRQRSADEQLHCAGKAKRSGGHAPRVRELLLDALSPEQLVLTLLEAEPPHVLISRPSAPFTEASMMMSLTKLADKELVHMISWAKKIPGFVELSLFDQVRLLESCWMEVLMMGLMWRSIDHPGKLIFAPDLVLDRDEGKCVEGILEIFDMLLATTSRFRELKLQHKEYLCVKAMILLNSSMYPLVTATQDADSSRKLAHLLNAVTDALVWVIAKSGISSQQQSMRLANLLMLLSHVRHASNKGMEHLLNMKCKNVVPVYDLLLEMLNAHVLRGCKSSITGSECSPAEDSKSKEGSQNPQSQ
In short: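 Antagonist mode: compounds added to beta-lactamase reporter HEK293T ER-beta-UAS cells stimulated with E2 (1nM final), 16 hr at 37C. LiveBLAzer B/G FRET substrate, 2 hours room temperature, fluorescence read-out.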

[4] = qHTS assay to identify small molecule agonists of the androgen receptor (AR) signaling pathway in the presence of an antagonist - cell viability counter screen (AID 1259379);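 further: MDA-kb2 human breast cancer cells carrying an MMTV luciferase reporter; series mostly up to about 92 µM; nearly all actives have a fitted effect of over 25% in size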
In short: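 Cytotoxicity counter-screen run in the same wells as the nilutamide-challenged (3.0 µM final) AR agonist assay in MDA-kb2 cells. Compounds tested at 15 concentrations for 16 h, 37 °C without CO2; CellTiter-Fluor fluorescence read.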

[5] = qHTS assay to identify small molecule agonists of the estrogen receptor beta (ER-beta) signaling pathway - cell viability counter screen (AID 1259380); further: nearly all actives have a fitted effect of over 30% in size
In short: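 Cell viability counter screen: CellTiter-Glo luminescence (30 min, room temperature) measured in the same wells as the beta-lactamase readout, after 16 hr compound exposure at 37C of ER-beta-bla HEK293T cells in 2% charcoal-stripped FBS medium.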

[6] = qHTS assay to identify small molecule antagonists of the estrogen receptor beta (ER-beta) signaling pathway - cell viability counter screen (AID 1259382);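 further: HEK293T cells carrying ER-beta-UAS-bla reporter stimulated with estradiol; series mostly up to about 92 µM; nearly all actives have a fitted effect of over 55% in size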
In short: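 Cytotoxicity was measured in the same wells by CellTiter-Glo luminescence after 30 min at room temperature. Cells were ER-beta-bla HEK293T in charcoal-stripped serum, given compound together with 1 nM E2 and incubated 16 h at 37C.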

[7] = molecular target: Estrogen receptor (Homo sapiens) (UniProt P03372); assay: qHTS assay to identify small molecule agonists of the estrogen receptor alpha (ER-alpha) signaling pathway in the presence of an antagonist (AID 1259383; calls by dose curve; further: top concentration of the series differs between compounds; nearly all actives have a fitted effect of over 15% in size)
Estrogen receptor (Homo sapiens), sequence (P03372 whole entry, looked up): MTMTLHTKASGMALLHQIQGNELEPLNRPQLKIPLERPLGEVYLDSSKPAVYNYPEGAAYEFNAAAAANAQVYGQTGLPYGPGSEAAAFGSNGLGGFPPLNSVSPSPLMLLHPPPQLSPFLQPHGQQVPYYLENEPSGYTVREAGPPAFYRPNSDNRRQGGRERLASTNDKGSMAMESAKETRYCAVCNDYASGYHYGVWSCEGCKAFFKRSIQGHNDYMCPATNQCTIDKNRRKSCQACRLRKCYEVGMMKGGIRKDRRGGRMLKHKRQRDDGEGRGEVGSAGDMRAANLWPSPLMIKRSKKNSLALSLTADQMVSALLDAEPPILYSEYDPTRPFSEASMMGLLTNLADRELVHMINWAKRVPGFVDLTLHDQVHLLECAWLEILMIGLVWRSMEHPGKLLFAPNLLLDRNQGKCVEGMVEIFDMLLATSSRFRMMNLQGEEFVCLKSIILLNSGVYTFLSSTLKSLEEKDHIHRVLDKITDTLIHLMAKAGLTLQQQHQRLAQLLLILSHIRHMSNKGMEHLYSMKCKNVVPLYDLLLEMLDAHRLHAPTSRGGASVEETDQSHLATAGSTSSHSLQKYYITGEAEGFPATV
In short: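 Agonist-mode confirmation run in the presence of 10.0nM (final) ICI-182,780 antagonist. The reporter was ERE-driven luciferase in VM7Luc4E2 cells, grown in charcoal-stripped serum. Cells were exposed to 15-concentration compound series for 22hr, then ONE-Glo luminescence was read.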

[8] = qHTS assay to identify small molecule agonists of the estrogen receptor alpha (ER-alpha) signaling pathway in the presence of an antagonist - cell viability counter screen (AID 1259386); further: series mostly up to about 92 µM; nearly all actives have a fitted effect of over 30% in size
In short: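 Compounds tested at 15 concentrations for 22 h at 37C alongside 10.0nM (final) ICI-182,780 antagonist, in VM7Luc4E2 cells grown in phenol red-free, charcoal-stripped medium. Viability read by CellTiter-Fluor fluorescence after 1 h reagent incubation.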

[9] = qHTS assay to identify small molecule agonists of the TGF-beta/Smad signaling pathway - cell viability counter screen (AID 1346829); further: top concentration of the series differs between compounds; nearly all actives have a fitted effect of over 45% in size
In short: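 Cytotoxicity counter screen: CellTiter-Glo luminescence (30 min, room temperature) measured in the SBE-bla HEK 293T reporter wells after 5 hr compound treatment at 37 C and the 2 hr substrate step.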

[10] = molecular target: Androgen receptor (Homo sapiens) (UniProt P10275); assay: qHTS assay to identify small molecule agonists of the androgen receptor (AR) signaling pathway in the presence of an antagonist (AID 1259381; calls by dose curve; further: nearly all actives have a fitted effect of over 15% in size)
Androgen receptor (Homo sapiens), sequence (P10275 whole entry, looked up): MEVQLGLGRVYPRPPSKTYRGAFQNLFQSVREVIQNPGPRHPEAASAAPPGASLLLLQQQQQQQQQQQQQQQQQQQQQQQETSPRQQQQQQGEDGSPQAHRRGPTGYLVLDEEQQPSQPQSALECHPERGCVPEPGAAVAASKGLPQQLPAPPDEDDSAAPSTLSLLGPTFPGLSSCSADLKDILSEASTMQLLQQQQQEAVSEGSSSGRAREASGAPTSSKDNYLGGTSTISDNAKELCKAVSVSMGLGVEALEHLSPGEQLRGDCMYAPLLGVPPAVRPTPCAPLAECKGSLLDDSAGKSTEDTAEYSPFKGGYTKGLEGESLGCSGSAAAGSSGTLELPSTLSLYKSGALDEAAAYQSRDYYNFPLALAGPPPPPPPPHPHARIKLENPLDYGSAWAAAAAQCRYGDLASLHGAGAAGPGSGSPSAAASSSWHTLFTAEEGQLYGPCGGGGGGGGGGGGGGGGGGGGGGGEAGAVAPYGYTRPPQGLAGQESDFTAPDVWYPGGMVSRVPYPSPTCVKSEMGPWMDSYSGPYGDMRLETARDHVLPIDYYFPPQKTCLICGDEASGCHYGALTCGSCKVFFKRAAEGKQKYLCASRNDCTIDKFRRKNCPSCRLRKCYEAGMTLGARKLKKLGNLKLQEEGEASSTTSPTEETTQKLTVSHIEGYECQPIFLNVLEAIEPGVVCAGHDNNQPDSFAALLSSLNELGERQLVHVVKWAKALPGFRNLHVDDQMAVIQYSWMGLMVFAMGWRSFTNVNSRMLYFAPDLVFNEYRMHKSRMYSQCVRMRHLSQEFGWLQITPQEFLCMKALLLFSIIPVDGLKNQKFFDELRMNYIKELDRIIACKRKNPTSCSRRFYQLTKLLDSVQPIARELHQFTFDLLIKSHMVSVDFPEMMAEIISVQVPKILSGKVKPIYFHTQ
In short: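 Agonist-mode confirmation run against 3.0 uM final nilutamide: compounds titrated at 15 concentrations onto MDA-kb2 MMTV-luciferase reporter cells. Luminescence measured with ONE-Glo following 16 hr incubation, 37C, 0% CO2.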

[11] = qHTS assay to identify small molecule agonists or antagonists of the thyroid stimulating hormone receptor (TSHR) signaling pathway - wild type cell line counter screen (AID 1259384; calls by dose curve)
In short: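 Counter screen in untransfected Hek293: compounds (15-point titration, triplicate) plus phosphodiesterase inhibitor Ro20-1724 added after 18 h plating; 30 min RT. Intracellular cAMP via competitive d2/cryptate immunoassay, 1 h incubation.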

[12] = molecular target: Thyrotropin receptor (Homo sapiens) (UniProt P16473); assay: qHTS assay to identify small molecule antagonists of the thyroid stimulating hormone receptor (TSHR) signaling pathway (AID 1259385; calls by dose curve; further: nearly all actives have a fitted effect of over 20% in size)
Thyrotropin receptor (Homo sapiens), sequence (P16473 whole entry, looked up): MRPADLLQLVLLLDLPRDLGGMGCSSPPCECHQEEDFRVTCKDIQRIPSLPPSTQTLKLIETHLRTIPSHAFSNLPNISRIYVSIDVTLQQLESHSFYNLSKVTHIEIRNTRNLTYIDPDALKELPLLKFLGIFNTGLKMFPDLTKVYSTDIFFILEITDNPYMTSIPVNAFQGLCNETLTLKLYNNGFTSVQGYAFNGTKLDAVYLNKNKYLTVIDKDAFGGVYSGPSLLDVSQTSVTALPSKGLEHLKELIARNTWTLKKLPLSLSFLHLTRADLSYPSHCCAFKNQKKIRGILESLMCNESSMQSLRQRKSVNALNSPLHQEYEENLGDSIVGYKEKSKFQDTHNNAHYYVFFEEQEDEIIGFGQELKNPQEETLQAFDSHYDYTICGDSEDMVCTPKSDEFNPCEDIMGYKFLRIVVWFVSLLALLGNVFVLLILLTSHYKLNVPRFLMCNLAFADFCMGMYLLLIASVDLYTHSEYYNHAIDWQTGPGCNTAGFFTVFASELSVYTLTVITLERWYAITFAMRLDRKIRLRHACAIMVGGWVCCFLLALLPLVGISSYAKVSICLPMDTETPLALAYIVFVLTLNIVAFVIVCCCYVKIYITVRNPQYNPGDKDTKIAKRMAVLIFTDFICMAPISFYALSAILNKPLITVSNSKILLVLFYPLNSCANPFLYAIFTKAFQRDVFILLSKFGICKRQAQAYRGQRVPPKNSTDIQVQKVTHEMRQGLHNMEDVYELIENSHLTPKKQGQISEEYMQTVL
In short: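 Antagonist mode: compound-treated TSHR-expressing HEK293 cells were stimulated with 1.5 ng/mL TSH (final) in presence of Ro20-1724 for 30 min at RT. HTRF cAMP detection after 1 h; each compound tested at 15 concentrations, triplicate.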

[13] = molecular target: Progesterone receptor (Homo sapiens) (UniProt P06401); assay: qHTS assay to identify small molecule agonists of the progesterone receptor (PR) signaling pathway (AID 1346784; calls by dose curve; further: nearly all actives have a fitted effect of over 30% in size)
Progesterone receptor (Homo sapiens), sequence (P06401 whole entry, looked up): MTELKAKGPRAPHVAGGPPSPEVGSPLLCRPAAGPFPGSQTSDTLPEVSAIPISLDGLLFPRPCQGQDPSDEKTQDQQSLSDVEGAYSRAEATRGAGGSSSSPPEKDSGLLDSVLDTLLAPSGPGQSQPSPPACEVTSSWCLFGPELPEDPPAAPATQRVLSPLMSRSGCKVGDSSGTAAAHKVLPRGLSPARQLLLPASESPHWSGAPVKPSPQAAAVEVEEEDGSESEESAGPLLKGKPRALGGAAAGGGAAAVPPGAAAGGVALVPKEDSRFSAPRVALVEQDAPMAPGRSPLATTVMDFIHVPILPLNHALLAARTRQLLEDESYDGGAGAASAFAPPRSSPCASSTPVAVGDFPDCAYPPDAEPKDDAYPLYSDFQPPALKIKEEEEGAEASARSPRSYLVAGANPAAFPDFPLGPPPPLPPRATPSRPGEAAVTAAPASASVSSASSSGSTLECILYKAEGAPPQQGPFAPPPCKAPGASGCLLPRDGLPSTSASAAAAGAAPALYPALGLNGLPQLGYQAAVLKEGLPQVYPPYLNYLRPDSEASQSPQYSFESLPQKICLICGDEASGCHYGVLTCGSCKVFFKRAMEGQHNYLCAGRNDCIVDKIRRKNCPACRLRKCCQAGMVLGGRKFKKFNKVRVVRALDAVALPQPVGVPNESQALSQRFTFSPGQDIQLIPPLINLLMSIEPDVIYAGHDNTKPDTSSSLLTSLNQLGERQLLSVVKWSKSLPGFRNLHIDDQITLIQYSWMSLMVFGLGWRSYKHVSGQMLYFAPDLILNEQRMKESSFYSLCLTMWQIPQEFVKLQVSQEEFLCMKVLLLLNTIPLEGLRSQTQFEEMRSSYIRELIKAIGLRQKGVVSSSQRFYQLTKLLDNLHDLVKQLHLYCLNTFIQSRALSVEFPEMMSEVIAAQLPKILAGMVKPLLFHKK
In short: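 The screen uses PR-UAS-bla HEK 293T cells in charcoal-stripped serum (2%). Compounds are applied for 16 hr at 37C after a 6 hr pre-incubation, and reporter activity is detected with a FRET beta-lactamase substrate after 2 hr at room temperature.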

[14] = molecular target: Progesterone receptor (Homo sapiens) (UniProt P06401); assay: qHTS assay to identify small molecule antagonists of the progesterone receptor (PR) signaling pathway (AID 1346795; active means well fitted inhibition curve with a large enough effect in the signal ratio in the repeat runs, not every such curve was filed as active; the % refers to the signal ratio)
In short: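 After 6 hr plating at 37C in 2% stripped-serum medium, PR-UAS-bla HEK293T cells got compounds, then 1 nM R5020. Sixteen hours later, LiveBLAzer substrate was applied for 2 hr at room temperature and fluorescence was recorded.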

[15] = qHTS assay to identify small molecule agonists of the progesterone receptor (PR) signaling pathway - cell viability counter screen (AID 1346799; calls by dose curve; further: nearly all actives have a fitted effect of over 45% in size)
In short: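 Viability was scored by ATP luminescence (CellTiter-Glo, 30 min, room temperature) in the same wells used for the reporter readout, after 16 hr compound exposure of PR-UAS-bla HEK293T cells.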

[16] = qHTS assay to identify small molecule antagonists of the TGF-beta/Smad signaling pathway - cell viability counter screen (AID 1346824); further: nearly all actives have a fitted effect of over 50% in size
In short: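 Cytotoxicity counter-screen run in the same wells as the beta-lactamase Smad reporter read: CellTiter-Glo luminescence after 30 min at room temperature. HEK 293T SBE-bla cells had 5 hr compound exposure at 37 C with TGF-beta1 (0.25 ng/mL stock).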

[17] = qHTS assay to identify small molecule agonists of the TGF-beta/Smad signaling pathway (AID 1346859; active means well fitted activation curve with a large enough effect in the signal ratio in the repeat runs, not every such curve was filed as active; the % refers to the signal ratio; further: series mostly up to about 77 µM)
In short: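 Dual-wavelength fluorescence (460/530 nm emission) quantified beta-lactamase expression under the Smad binding element in HEK 293T cells following 5 hr compound treatment at 37 C.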

[18] = molecular target: Thyrotropin-releasing hormone receptor (Homo sapiens) (UniProt P34981); assay: qHTS assay to identify small molecule antagonists of the thyrotropin-releasing hormone receptor (TRHR) signaling pathway (AID 1346877; active means well fitted inhibition curve with a large enough effect in the repeat runs, not every such curve was filed as active; further: series mostly up to about 51 µM)
Thyrotropin-releasing hormone receptor (Homo sapiens), sequence (P34981 whole entry, looked up): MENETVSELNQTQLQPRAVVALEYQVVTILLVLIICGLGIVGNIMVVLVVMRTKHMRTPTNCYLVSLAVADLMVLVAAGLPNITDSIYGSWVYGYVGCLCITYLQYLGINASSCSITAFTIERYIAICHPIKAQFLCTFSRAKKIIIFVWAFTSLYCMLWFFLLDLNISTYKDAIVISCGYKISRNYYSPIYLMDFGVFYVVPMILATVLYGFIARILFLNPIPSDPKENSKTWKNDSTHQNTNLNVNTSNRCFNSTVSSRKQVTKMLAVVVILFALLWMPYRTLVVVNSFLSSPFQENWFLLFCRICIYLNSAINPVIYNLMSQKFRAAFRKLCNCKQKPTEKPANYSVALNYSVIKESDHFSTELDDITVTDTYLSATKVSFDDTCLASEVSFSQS
In short: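 Antagonist mode: after a 5 min room-temperature compound exposure, cells were stimulated with 1 nM (final) TRH. Dye-loaded TRHR-HEK293 cells were used, and calcium-dependent fluorescence was followed for 3 min, with 15-point titrations run in triplicate.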

[19] = molecular target: Estrogen receptor beta (Homo sapiens) (UniProt Q92731); assay: qHTS assay to identify small molecule agonists of the estrogen receptor beta (ER-beta) signaling pathway (AID 1259377; active means well fitted activation curve with a large enough effect in the signal ratio in the repeat runs, not every such curve was filed as active; the % refers to the signal ratio)
In short: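 Measured by fluorescence intensity from a B/G FRET beta-lactamase substrate (2 h, room temperature) in ER-beta-UAS-bla HEK293T cells treated with DMSO-dissolved compounds for 16 hr at 37C and 5% CO2.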

[20] = qHTS assay to identify small molecule antagonists of the progesterone receptor (PR) signaling pathway - cell viability counter screen (AID 1346798); further: series mostly up to about 92 µM; nearly all actives have a fitted effect of over 50% in size
In short: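 Viability was determined by ATP-based luminescence (CellTiter-Glo) in PR-UAS-bla HEK293T cells cultured in 2% charcoal-stripped serum and incubated 16 hr with compounds under R5020 stimulation.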
On the % scale 0 is the no-effect control and ±100 the full control effect.

C/C=C1\C(=O)C[C@H]2[C@@H]3CCC4=CC(=O)CC[C@]4(C)[C@H]3CC[C@]12C
active: Potency [2] 5.99 µM | Potency [3] 26.8 µM
inactive: Potency [1] | Potency [4] | Potency [5] | Potency [6] | Potency [7] | outcome [8] | outcome [9]

NCC[C@H](O)C(=O)N[C@@H]1C[C@H](N)[C@@H](O[C@H]2O[C@H](CN)[C@@H](O)[C@H](O)[C@H]2O)[C@H](O)[C@H]1O[C@H]1O[C@H](CO)[C@@H](O)[C@H](N)[C@H]1O
inactive: activity change [1] 0.203% [at 0.349 µM, stronger effect = higher value] | activity change, negative = inhibition [2] 22.5% [at 0.349 µM] | activity, negative = inhibition [3] -5.02% [at 0.349 µM] | activity change, negative = cytotoxicity [4] 1.61% [at 0.35 µM] | activity change, negative = cytotoxicity [5] 1.09% [at 0.349 µM] | activation [10] 0.148% [at 0.349 µM] | activity change, negative = cytotoxicity [6] 1.11% [at 0.349 µM] | activation [7] 1.1% [at 0.349 µM] | cAMP activity change [11] -0.997% [at 0.349 µM] | activity change, negative = inhibition [12] 0.0742% [at 0.349 µM] | activity change, negative = cytotoxicity [8] 0.765% [at 0.349 µM] | activation [13] 0.26% [at 0.349 µM] | activity change, negative = inhibition [14] 2.43% [at 0.348 µM] | activity change, negative = cytotoxicity [15] 8.45% [at 0.349 µM] | viability change, negative = cytotoxic [16] -7.43% [at 0.29 µM] | activity change, negative = cytotoxicity [9] -7.72% [at 0.29 µM] | activation [17] 5.03% [at 0.29 µM] | activity, negative = inhibition [18] 2.62% [at 0.194 µM]

CCC(=O)/C=C/c1ccc(OC)cc1
inactive: Potency [1] | Potency [2] | outcome [19] | Potency [4] | Potency [6] | Potency [7] | outcome [8] | Potency [13] | Potency [20] | outcome [16] | outcome [9] | outcome [17] | outcome [18]

CCN(CC)S(=O)(=O)c1ccc(C(=O)O)cc1
inactive: Potency [1] | Potency [2] | Potency [3] | Potency [4] | Potency [5] | Potency [6] | Potency [7] | outcome [11] | Potency [12] | outcome [8] | Potency [13] | Potency [14] | Potency [15] | outcome [16] | outcome [9] | outcome [17] | outcome [18]

CN1[C@@H]2CC[C@H]1CC(NC(=O)n1c(=O)[nH]c3ccccc31)C2 (stereo partly drawn)
inactive: Potency [1] | Potency [2] | outcome [19] | Potency [3] | Potency [10] | Potency [6] | Potency [7] | outcome [8] | Potency [13] | Potency [14] | Potency [20] | Potency [15] | outcome [16] | outcome [9] | outcome [17] | outcome [18]

Nc1nc2c(ncn2CCC(CO)CO)c(=O)[nH]1
inactive: Potency [1] | Potency [2] | Potency [3] | Potency [4] | Potency [5] | Potency [6] | outcome [11] | Potency [12] | outcome [8] | Potency [13] | Potency [14] | Potency [20] | Potency [15] | outcome [16] | outcome [9] | outcome [17] | outcome [18]

CCCCN(CCO)CCO
inactive: Potency [1] | Potency [2] | Potency [3] | Potency [4] | Potency [5] | Potency [6] | Potency [7] | outcome [8] | Potency [14] | Potency [20] | outcome [9] | outcome [17] | outcome [18]

O=C(CCOCCOCCOCCOCCC(=O)Nc1c(I)cc(I)c(C(=O)O)c1I)Nc1c(I)cc(I)c(C(=O)O)c1I
inactive: Potency [1] | Potency [2] | Potency [3] | Potency [4] | Potency [5] | Potency [10] | outcome [11] | Potency [12] | outcome [8] | Potency [13] | Potency [14] | Potency [15] | outcome [16] | outcome [9] | outcome [17]
